Assay results as given in PubChem BioAssay AID1159580 (chemical genetic matrix, 2015).
Among all 5,500 compounds or so, about 2,000 (36%) were called active. Inconclusive results (about 18%) are left out. No stated cut-off is given here; in the data, active means normalized growth mostly below about 0.91 (no sharp cut-off); inconclusive means no clear call, values can overlap the other calls; inactive means mostly above about 0.92. This is one part of the list.

Experiment: chemical genetic growth profiling, strain panel (AID 1159580);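 further: tested at 20 µM; growth read once vehicle control cultures reached saturation at 30 °C; 1 = growth at the plate median or of vehicle wells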
Conditions: growth OD

Measured: normalized growth

C=C1C(=O)OC2CC1C(OC(C)=O)C/C(C)=C/CC/C(C)=C/CC[C@]2(C)O (stereo partly specified)
inactive: S. cerevisiae deletion strains, locus YJR043C, strain POL32, stronger effect = lower value 1.04 | S. cerevisiae deletion strains, locus YJR075W, strain HOC1, stronger effect = lower value 0.999 | S. cerevisiae deletion strains, locus YKL009W, strain mrt4, stronger effect = lower value 0.998 | S. cerevisiae deletion strains, locus YKL068W, stronger effect = lower value 1.01 | S. cerevisiae deletion strains, locus YKL085W, strain MDH1 (second series), stronger effect = lower value 0.99 | S. cerevisiae deletion strains, locus YKL085W, strain MDH1, stronger effect = lower value 0.99 | S. cerevisiae deletion strains, locus YKL160W, strain elf1, stronger effect = lower value 0.982 | S. cerevisiae deletion strains, locus YKR001C, strain vps1, stronger effect = lower value 1.02 | S. cerevisiae deletion strains, locus YKR026C, strain gcn3, stronger effect = lower value 0.997 | S. cerevisiae deletion strains, locus YKR091W, strain srl3, stronger effect = lower value 0.981 | S. cerevisiae deletion strains, locus YLL001W, strain dnm1, stronger effect = lower value 0.973 | S. cerevisiae deletion strains, locus YLL026W, stronger effect = lower value 0.987 | S. cerevisiae deletion strains, locus YLL041C, strain sdh2, stronger effect = lower value 0.993 | S. cerevisiae deletion strains, locus YLR027C, strain aat2, stronger effect = lower value 1.01 | S. cerevisiae deletion strains, locus YLR039C, strain RIC1, stronger effect = lower value 0.894 | S. cerevisiae deletion strains, locus YLR058C, strain SHM2, stronger effect = lower value 1.02 | S. cerevisiae deletion strains, locus YLR102C, strain apc9, stronger effect = lower value 1.02 | S. cerevisiae deletion strains, locus YLR221C, strain rsa3, stronger effect = lower value 1.03 | S. cerevisiae deletion strains, locus YLR258W, strain gsy2, stronger effect = lower value 1 | S. cerevisiae deletion strains, locus YLR262C, strain YPT6 (second series), stronger effect = lower value 0.916 | S. cerevisiae deletion strains, locus YLR262C, strain YPT6, stronger effect = lower value 0.858 | S. cerevisiae deletion strains, locus YLR268W, strain sec22, stronger effect = lower value 1 | S. cerevisiae deletion strains, locus YLR320W, strain mms22, stronger effect = lower value 1.03 | S. cerevisiae deletion strains, locus YLR330W, strain CHS5, stronger effect = lower value 1.03 | S. cerevisiae deletion strains, locus YLR342W, strain FKS1 (second series), stronger effect = lower value 0.993 | S. cerevisiae deletion strains, locus YLR342W, strain FKS1, stronger effect = lower value 0.995 | S. cerevisiae deletion strains, locus YLR357W, strain rsc2, stronger effect = lower value 1.02 | S. cerevisiae deletion strains, locus YLR370C, strain arc18, stronger effect = lower value 0.998 | S. cerevisiae deletion strains, locus YLR371W, strain rom2, stronger effect = lower value 1.02 | S. cerevisiae deletion strains, locus YLR384C, strain iki3, stronger effect = lower value 0.997 | S. cerevisiae deletion strains, locus YLR418C, strain cdc73, stronger effect = lower value 1.06 | S. cerevisiae deletion strains, locus YML016C, strain PPZ1, stronger effect = lower value 1.01 | S. cerevisiae deletion strains, locus YML032C, strain rad52, stronger effect = lower value 1.01 | S. cerevisiae deletion strains, locus YML120C, strain ndi1, stronger effect = lower value 0.99 | S. cerevisiae deletion strains, locus YML124C, strain tub3, stronger effect = lower value 1.01 | S. cerevisiae deletion strains, locus YMR058W, strain fet3, stronger effect = lower value 0.99 | S. cerevisiae deletion strains, locus YMR078C, strain ctf18, stronger effect = lower value 1.01 | S. cerevisiae deletion strains, locus YMR125W, strain sto1, stronger effect = lower value 0.973 | S. cerevisiae deletion strains, locus YMR129W, stronger effect = lower value 0.997 | S. cerevisiae deletion strains, locus YMR205C, strain PFK2, stronger effect = lower value 0.985 | S. cerevisiae deletion strains, locus YMR223W, strain ubp8, stronger effect = lower value 1 | S. cerevisiae deletion strains, locus YMR231W, strain pep5, stronger effect = lower value 0.976 | S. cerevisiae deletion strains, locus YMR263W, strain SAP30, stronger effect = lower value 1.01 | S. cerevisiae deletion strains, locus YMR307W, strain GAS1, stronger effect = lower value 0.977 | S. cerevisiae deletion strains, locus YNL067W, strain RPL9B, stronger effect = lower value 1.01 | S. cerevisiae deletion strains, locus YNL071W, strain lat1, stronger effect = lower value 0.996 | S. cerevisiae deletion strains, locus YNL128W, strain TEP1, stronger effect = lower value 1.03 | S. cerevisiae deletion strains, locus YNL153C, strain GIM3, stronger effect = lower value 1.04 | S. cerevisiae deletion strains, locus YNL209W, strain ssb2, stronger effect = lower value 0.991 | S. cerevisiae deletion strains, locus YNL233W, strain BNI4, stronger effect = lower value 1.02 | S. cerevisiae deletion strains, locus YNL248C, strain rpa49, stronger effect = lower value 0.988 | S. cerevisiae deletion strains, locus YNL250W, strain rad50, stronger effect = lower value 1.04 | S. cerevisiae deletion strains, locus YNL271C, strain bni1, stronger effect = lower value 1.02 | S. cerevisiae deletion strains, locus YNL298W, strain CLA4, stronger effect = lower value 1.01 | S. cerevisiae deletion strains, locus YNL307C, strain MCK1, stronger effect = lower value 1.03 | S. cerevisiae deletion strains, locus YNL322C, strain KRE1 (second series), stronger effect = lower value 1.01 | S. cerevisiae deletion strains, locus YNL322C, strain KRE1, stronger effect = lower value 1 | S. cerevisiae deletion strains, locus YNR049C, strain mso1, stronger effect = lower value 0.994 | S. cerevisiae deletion strains, locus YNR052C, strain pop2, stronger effect = lower value 1.01 | S. cerevisiae deletion strains, locus YOL012C, strain htz1 0.807 | S. cerevisiae deletion strains, locus YOL147C, strain pex11, stronger effect = lower value 1.03 | S. cerevisiae deletion strains, locus YOR001W, strain rrp6, stronger effect = lower value 1.01 | S. cerevisiae deletion strains, locus YOR061W, strain CKA2, stronger effect = lower value 1.02 | S. cerevisiae deletion strains, locus YOR069W, strain VPS5, stronger effect = lower value 1.01 | S. cerevisiae deletion strains, locus YOR070C, strain gyp1, stronger effect = lower value 0.995 | S. cerevisiae deletion strains, locus YOR080W, strain dia2, stronger effect = lower value 1.01 | S. cerevisiae deletion strains, locus YOR083W, strain WHI5, stronger effect = lower value 0.985 | S. cerevisiae deletion strains, locus YOR106W, strain vam3, stronger effect = lower value 1 | S. cerevisiae deletion strains, locus YOR136W, strain idh2, stronger effect = lower value 1.02 | S. cerevisiae deletion strains, locus YOR144C, strain elg1, stronger effect = lower value 1.02 | S. cerevisiae deletion strains, locus YOR184W, strain ser1, stronger effect = lower value 1.02 | S. cerevisiae deletion strains, locus YOR265W, strain rbl2, stronger effect = lower value 0.996 | S. cerevisiae deletion strains, locus YOR270C, strain vph1, stronger effect = lower value 0.937 | S. cerevisiae deletion strains, locus YOR290C, strain snf2, stronger effect = lower value 0.961 | S. cerevisiae deletion strains, locus YOR316C, strain cot1, stronger effect = lower value 1.01 | S. cerevisiae deletion strains, locus YPL051W, strain arl3, stronger effect = lower value 1.01 | S. cerevisiae deletion strains, locus YPL078C, strain atp4, stronger effect = lower value 0.96 | S. cerevisiae deletion strains, locus YPL106C, strain sse1, stronger effect = lower value 0.991 | S. cerevisiae deletion strains, locus YPL240C, strain hsp82, stronger effect = lower value 1 | S. cerevisiae deletion strains, locus YPL241C, strain CIN2, stronger effect = lower value 1 | S. cerevisiae deletion strains, locus YPR119W, strain clb2, stronger effect = lower value 1.01 | S. cerevisiae deletion strains, locus YPR141C, strain kar3, stronger effect = lower value 1.01 | S. cerevisiae deletion strains, locus YPR163C, strain tif3, stronger effect = lower value 1 | S. cerevisiae deletion strains, locus YPR167C, strain met16, stronger effect = lower value 1.01 | S. cerevisiae deletion strains, strain wtn01, stronger effect = lower value 1.02 | S. cerevisiae strains, strain wild type, stronger effect = lower value 1.01
